Compound activity deposited in PubChem by several laboratories.
A selection: hits, their analogues and other compounds. The true share with any hit is near 4.7%.
ADAM17 inh – ADAM17 inhibitors, primary screen, biochemical, QFRET | Disintegrin and metalloproteinase domain-containing protein 17 (Homo sapiens), P78536 | recombinant ADAM17, EDANS/DABCYL FRET peptide cleavage | inhibition, % at 6.95 µM | 370,000 compounds, 0.83% hits | AID 720648, 2013;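 active = inhibition above the mean of compounds lying between control limits plus 3 SD, set per campaign, cut at about 8.5% in these data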
rCAG RNA binder – binders of r(CAG) RNA repeats, primary screen, biochemical, fluorescence. r(CAG) RNA repeat, TO-PRO-1 dye displacement fluorescence. inhibition, % at 3 µM. 370,000 compounds, 1.3% hits. AID 651821, 2012;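 active = inhibition above the plate cutoff, the mean of all test compounds on that plate plus 3 SD, cut at about 35% in these data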;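 also: higher means more dye released from RNA so lower well fluorescence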
ADAM10 inh – human ADAM10 inhibitors, primary screen, biochemical, QFRET, HTS | Disintegrin and metalloproteinase domain-containing protein 10 (Homo sapiens), O14672 | recombinant ADAM10, EDANS/DABCYL FRET peptide cleavage, 3 h | inhibition, % at 7 µM | 370,000 compounds, 0.62% hits;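 active = inhibition above a per-campaign cutoff equal to the mean of compounds falling between control-based bounds plus 3 SD, cut at about 20% in these data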
MPTP inh – mitochondrial permeability transition pore inhibitors, primary screen, biochemical, isolated mouse mitochondria, absorbance | Ca2+ swelling absorbance, 30 min | inhibition, % at 10 µM | 360,000 compounds, 1.4% hits | AID 602449, 2012;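 active = inhibition of 50% or more, scaled per plate between neutral and stimulator controls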
KLK7 zymogen act – proKLK7 zymogen activators, primary screen, biochemical, fluorescence intensity. Kallikrein-7 (Homo sapiens), P49862. activation, % at 7 µM. 370,000 compounds, 0.9% hits. AID 652039, 2013. purified proKLK7, EDANS-DABCYL substrate fluorescence; 100% is mature enzyme control, 0% vehicle;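 active = activation above the mean of all tested compounds plus 3 SD, computed per campaign excluding outliers beyond control limits, cut at about 13% in these data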
Pemphigus Ab inh – inhibitors of pemphigus antibody binding to DSG3, primary screen, biochemical, bead-based, flow cytometry, scFv-GFP. Desmoglein-3 (Homo sapiens), P32926. DSG3-coupled beads, scFv-anti-DSG3-GFP binding; active compounds read low. binding (percent of control), % at 10 µM. 310,000 compounds, 0.48% hits;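 active = binding more than 3 SD below its plate's average and above zero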;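 also: hits lower antibody fragment binding to DSG3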
KLK7 act conf – proKLK7 zymogen activators, confirmation, biochemical, fluorescence intensity, triplicate. activation, % at 7 µM. shares compounds with KLK7 zymogen act. AID 686949, 2013. purified proKLK7, EDANS-DABCYL substrate fluorescence; scaled: vehicle 0, mature enzyme 100. 3,200 compounds, 68% hits;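 active = activation, as change over the incubation, above the mean of all tested compounds plus 3 SD, cut at about 13% in these data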
EDANS-DABCYL int – EDANS-DABCYL substrate optical interference, artefact control for kallikrein-7 zymogen activator project, biochemical, fluorescence intensity, high throughput; shares compounds with KLK7 zymogen act; no enzyme, 4 h; solvent 0%, active enzyme control 100%; activation, % at 7 µM; 3,200 compounds, 80% hits;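 active = activation above the all-compound mean plus 3 SD, ignoring values outside control-based bounds, cut at about 4.8% in these data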;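 also: value is the 4 h activation minus the activation read at time zero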
Large screens that a line does not name were inactive (follow-up assays come after a bar, where shown).

COc1ccc(CN(C2CC2)S(=O)(=O)c2ccccc2Br)cc1	none
Cc1ccc(/C=C2\SC(=S)N(CCC(=O)N3CCCCC3)C2=O)cc1	none
CCc1nc2ccc(C(=O)NCc3ccc4c(c3)OCO4)cn2c1N(C)CCC(C)C	none (no result: Pemphigus Ab inh)
C[C@H](O)[C@@H]1C(=O)N2CCc3c([nH]c4ccccc34)[C@@H]2C[C@@H]1N(C)C(=O)Nc1ccccc1	KLK7 zymogen act 26.5 (no result: Pemphigus Ab inh) | KLK7 act conf inactive | EDANS-DABCYL int 6.5
CCOC(=O)c1ccccc1NC1CC(=O)N(c2ccccc2C)C1=O (stereo not given)	KLK7 zymogen act 192.9 | KLK7 act conf 169.0 | EDANS-DABCYL int 160.8
CCOC(=O)N1CCN(C(=O)Nc2ccc3nc(C)c(C)nc3c2)CC1	KLK7 zymogen act 16 | KLK7 act conf 39 | EDANS-DABCYL int 33
CN(C)CCCNC(=O)C[C@H]1C[C@H](C(=O)N2CCCCC2)[C@@]2(CCc3ccccc3)c3[nH]c4cc(-c5ccco5)ccc4c3CCN2C1=O	KLK7 zymogen act 45.9 | KLK7 act conf 40.7 | EDANS-DABCYL int 51.6
c1ccc2cc(OCCCn3ccnc3)ccc2c1	none
CC(=O)c1c(C)nc2nonc2c1N	KLK7 zymogen act 15.8 | KLK7 act conf 32.8 | EDANS-DABCYL int 37.8
N#Cc1c(N)n(-c2ccccc2)c(=O)c2cc([N+](=O)[O-])ccc12	none
CCSc1nnc(NC(=O)CSc2nncc(=O)n2N)s1	none
Cc1ccc(CN2CCCCC(NC(=O)c3ccc(N(C)C)cc3)C2=O)cc1 (stereo not given)	none (no result: MPTP inh, Pemphigus Ab inh)
Cc1cc(-c2ccc(C(=O)O)s2)cnc1N	KLK7 zymogen act 31 | KLK7 act conf 61 | EDANS-DABCYL int 70
Cc1cc(-n2c(=O)c(C#N)cc3c(=O)n4ccccc4nc32)no1	KLK7 zymogen act 22, Pemphigus Ab inh inconclusive | KLK7 act conf 30 | EDANS-DABCYL int 57
CN(C)C(=O)COC(=O)c1cc(Cl)cc(Cl)c1N	KLK7 zymogen act 25 | KLK7 act conf 24 | EDANS-DABCYL int 31
OC(COc1ccc(OCC(O)CN2CCCCC2)cc1)CN1CCCCC1 (stereo not given)	none
O=C(COC(=O)c1cc(Br)ccc1O)NNC(=O)c1cccs1	KLK7 zymogen act 25.1 | KLK7 act conf 20.7 | EDANS-DABCYL int 23.6
O=[N+]([O-])c1ccc2[nH]c(O)c(N=NC(=S)NCC3CCCO3)c2c1 (stereo not given)	none
C[C@H](c1ccccc1)N1C[C@@H](COCc2ccccc2)Oc2cccc(N3CCCCC3)c2S1(=O)=O	none (no result: MPTP inh, Pemphigus Ab inh)
COc1ccc(C(=O)Nc2ccc(NC(=O)c3ccco3)c(Cl)c2)cc1OC	KLK7 zymogen act 16 | KLK7 act conf inactive | EDANS-DABCYL int inactive
Cc1cc(=O)oc2c(CN3CCN(CCO)CC3)c(O)ccc12	KLK7 zymogen act 120 | KLK7 act conf 65 | EDANS-DABCYL int 69
